A selection: hits, their analogues and other compounds. The true share with any hit is near 2.4%.
WRN helicase inh-1 = blocks human WRN helicase; Q14191; WRN helicase unwinding, fluorescent forked duplex, kinetic; Potency, µM (doses to about 114 µM), most hits filed as inhibitors; 360,000 tested, 0.46% active; AID 651768; further: nearly all actives have a fitted effect of over 55% in size
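Primary qHTS, 1536-well format. 20 nM WRN + compound, 15 min RT; start with 100 nM forked fluorophore/quencher duplex, 2 mM ATP (final); kinetic read ex 525/em 598 nm.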
Pol beta inh = DNA polymerase beta (human) inhibition. Pol beta primer extension/strand displacement, fluorescence kinetic. Potency, µM (titrated, usually from 114 µM), most hits filed as inhibitors. 340,000 tested, 1.3% active
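Preincubation: enzyme (10 nM) with compound, 15 min, RT. Reaction: substrate added to 50 nM final. Reads: 0 and 10 min. Analysis: normalized, Hill fit.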
Pol kappa inh = inhibitors of human DNA polymerase kappa. 400,000 tested, 0.53% active. AID 588579. Q9UBT6. purified Pol kappa, fluorescent DNA synthesis assay, 10 min. Potency, µM (doses to about 107 µM), usual class: inhibitors
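Readout: fluorescence, taken kinetically at 0 and 10 min. Conditions: 10 nM Pol kappa, 15 min RT compound preincubation, 50 nM substrate final. Controls: enzyme-free buffer wells.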
POLH inh = DNA polymerase eta (human) inhibition | Q9Y253 | recombinant Pol eta, fluorescent DNA replication assay | Potency, µM (highest dose often 114 µM), actives largely listed as inhibitors | 390,000 tested, 1.2% active
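Pol eta at 10 nM preincubated with compounds 15 min at room temperature; reaction started with fluorescent substrate (50 nM final) and read kinetically at 0 and 10 min.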
Pol iota inh = blocks human DNA polymerase iota activity; Q9UNA4; Pol iota fluorescent replication assay, 10 min; Potency, µM (series often up to 115 µM), usual class: inhibitors; 390,000 tested, 1% active; AID 588590
Target sequence (Q9UNA4 whole entry, looked up): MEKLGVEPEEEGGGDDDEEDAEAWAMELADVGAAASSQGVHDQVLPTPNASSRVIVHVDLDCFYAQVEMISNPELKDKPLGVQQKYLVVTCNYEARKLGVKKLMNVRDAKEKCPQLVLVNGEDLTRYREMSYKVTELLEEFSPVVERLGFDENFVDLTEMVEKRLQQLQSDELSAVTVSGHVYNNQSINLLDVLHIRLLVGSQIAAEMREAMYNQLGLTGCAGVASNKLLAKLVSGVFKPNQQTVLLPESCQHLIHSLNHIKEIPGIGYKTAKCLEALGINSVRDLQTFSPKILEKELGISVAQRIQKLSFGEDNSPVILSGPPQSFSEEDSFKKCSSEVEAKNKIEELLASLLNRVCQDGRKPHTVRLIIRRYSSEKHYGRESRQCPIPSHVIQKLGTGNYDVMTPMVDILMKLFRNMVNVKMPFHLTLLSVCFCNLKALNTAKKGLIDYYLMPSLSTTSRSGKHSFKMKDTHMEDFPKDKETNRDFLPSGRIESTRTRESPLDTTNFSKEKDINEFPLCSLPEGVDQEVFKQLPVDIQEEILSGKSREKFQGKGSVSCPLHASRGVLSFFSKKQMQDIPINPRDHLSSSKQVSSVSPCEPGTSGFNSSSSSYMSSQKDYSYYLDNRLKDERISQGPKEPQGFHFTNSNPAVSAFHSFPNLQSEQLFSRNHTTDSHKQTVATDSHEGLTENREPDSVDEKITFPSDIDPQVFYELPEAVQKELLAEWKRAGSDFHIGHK
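Fluorescent replication assay read twice, at 0 min and 10 min after adding 50 nM (final) substrate. Enzyme (10 nM) and compounds were first incubated 15 min at room temperature; enzyme-free buffer wells were negative controls.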
FEN1 inh = human FEN1 inhibition; P39748; Recombinant FEN1 flap cleavage, fluorescence, 15 min; Potency, µM (doses to about 114 µM), most hits filed as inhibitors; 390,000 tested, 0.35% active; further: nearly all actives have a fitted effect of over 65% in size
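Steps: FEN1 (10 nM) dispensed; compound added by pin tool; 15 min at room temperature; substrate added to 50 nM final; reads at 0 min and 15 min; data normalized and fitted (four-parameter Hill).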
WRN helicase inh-2 = WRN helicase inhibition, cherry-pick retest | shares compounds with WRN helicase inh-1 | WRN helicase DNA unwinding, fluorescence kinetic | Potency, µM (top dose mostly 57.1 µM), most hits filed as inhibitors | 610 tested, 63% active; further: nearly all actives have a fitted effect of over 65% in size
TO DNA binding = DNA binding via thiazole orange displacement; shares compounds with WRN helicase inh-1; thiazole orange DNA binding displacement, fluorescence; Potency, µM (titrated, usually from 57.1 µM), hits mostly inhibitors; 610 tested, 10% active;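 further: drop in dye fluorescence marks compound binding to DNA; nearly all actives have a fitted effect of over 60% in size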
BLM helicase inh = blocks human BLM helicase in WRN counterscreen; 610 tested, 60% active; Recombinant BLM helicase DNA unwinding, red fluorescence; AID 720503; shares compounds with WRN helicase inh-1; Potency, µM (top dose mostly 57.1 µM), usual class: inhibitors; further: nearly all actives have a fitted effect of over 60% in size
Each line names hits and unclear results; the compound was inactive in the other large screens (follow-up assays come after a bar, where shown). The call rests on the fitted dose curve; in most records, active means well fitted curve in the direction sought with a large enough effect; inconclusive means small, poorly fitted or top-dose-only effect, or another doubt; inactive means no such curve, though single readings can be large; an effect the other way counts as inactive or inconclusive.

CC(=O)OCCCNc1cc(Sc2ccc(C)cc2)c2nonc2c1[N+](=O)[O-]	WRN helicase inh-1 40µM, Pol kappa inh inconclusive, Pol iota inh inconclusive | WRN helicase inh-2 inactive | TO DNA binding inactive | BLM helicase inh inactive
COc1ccc(Cn2c(CNS(=O)(=O)c3ccc4c(c3)CCCC4)nc3cccnc32)cc1	none (no result: WRN helicase inh-1)
O=C(O)CNS(=O)(=O)Cc1ccccc1	none
CCOc1ccc(NS(=O)(=O)c2ccc(N)cc2)cc1	none
COC(=O)c1ccc(S(=O)(=O)N2CCCCCC2)cc1	none
COc1cccc(/C=C2/CCC(CN(C)C)C2=O)c1 (stereo not drawn)	WRN helicase inh-1 12.6µM, POLH inh inconclusive, Pol iota inh inconclusive (no result: Pol beta inh) | WRN helicase inh-2 inactive | TO DNA binding inactive | BLM helicase inh inconclusive
CCOC(=O)c1ccccc1NS(=O)(=O)c1ccccc1	none
CC(C)c1cccc(-c2ccc3c(c2)S(=O)(=O)c2cccc(C(=O)O)c2C3=O)c1	none (no result: Pol beta inh)
O=C(CSc1nnc(-c2cnccn2)n1Cc1ccco1)c1ccc(Cl)cc1	WRN helicase inh-1 inconclusive, Pol iota inh inconclusive | WRN helicase inh-2 inactive | TO DNA binding inactive | BLM helicase inh inactive
O=C(Nc1ccccc1)c1cn2ccccc2n1	none
O=C(C[n+]1ccncc1)c1ccc2ccccc2c1	none (no result: WRN helicase inh-1, Pol beta inh, POLH inh)
O=S(=O)(Cc1ccccc1)N(O)c1ccccc1	WRN helicase inh-1 inconclusive | WRN helicase inh-2 inactive | TO DNA binding inactive | BLM helicase inh inactive
CC(=O)N1CCc2cc(S(=O)(=O)NC(Cc3ccccc3)C(=O)NCc3ccccc3Cl)ccc21 (stereo not drawn)	none (no result: WRN helicase inh-1)
Oc1cc2c(cc1C(c1ccc(Br)cc1)N1CCCC1)OCO2 (stereo not drawn)	WRN helicase inh-1 44.7µM, Pol iota inh inconclusive | WRN helicase inh-2 inconclusive | TO DNA binding inactive | BLM helicase inh inconclusive
O=C(Nc1nc(-c2ccco2)cs1)c1ccccc1	WRN helicase inh-1 inconclusive, Pol kappa inh inconclusive, POLH inh inconclusive, Pol iota inh inconclusive
O=C1Nc2ccc3sc4ccccc4c3c2C1=O	WRN helicase inh-1 inconclusive, Pol beta inh 5.62µM, POLH inh inconclusive, Pol iota inh 22.4µM, FEN1 inh inconclusive | WRN helicase inh-2 inconclusive | TO DNA binding 24.1µM | BLM helicase inh 7.64µM
CN=C1C=CC(=C(c2ccc(N(C)C)cc2)c2ccc(N(C)C)cc2)C=C1	none (no result: WRN helicase inh-1, Pol beta inh, POLH inh, Pol iota inh, FEN1 inh)
COC1=C(OC)C(=O)C(Sc2ccc3ccccc3c2)=CC1=O	WRN helicase inh-1 20µM, Pol iota inh inconclusive (no result: Pol beta inh) | WRN helicase inh-2 inactive | TO DNA binding inactive | BLM helicase inh inactive
O=C(c1cc(C(F)(F)F)cc(C(F)(F)F)c1)N1CCC2(CCCN(Cc3nccs3)C2)CC1	none (no result: WRN helicase inh-1, Pol beta inh, POLH inh, Pol iota inh, FEN1 inh)
COc1ccc(CN(C#N)c2nc(SC)nc(N(C)C)n2)cc1	WRN helicase inh-1 100µM, Pol kappa inh inconclusive, POLH inh inconclusive, Pol iota inh 89µM, FEN1 inh inconclusive | WRN helicase inh-2 inactive | TO DNA binding inactive | BLM helicase inh inactive
CCN1/C(=C/c2ccc3cc(C)ccc3[n+]2C)Sc2ccc3sccc3c21	WRN helicase inh-1 89.1µM, POLH inh inconclusive, Pol iota inh inconclusive, FEN1 inh inconclusive | WRN helicase inh-2 0.341µM | TO DNA binding 0.215µM | BLM helicase inh 0.681µM
N#C/C(=C/c1ccc(N2CCCCC2)o1)C(=O)Nc1ccc2ccccc2c1	WRN helicase inh-1 inconclusive, Pol beta inh inconclusive, POLH inh inconclusive, Pol iota inh inconclusive | WRN helicase inh-2 inconclusive | TO DNA binding inactive | BLM helicase inh 21.5µM
O=C(O)c1ccccc1-c1ccc(/C=C/c2cc(C(F)(F)F)[nH]c(=O)n2)o1	WRN helicase inh-1 79.4µM, Pol beta inh inconclusive, Pol kappa inh inconclusive, POLH inh 50.1µM, Pol iota inh inconclusive | WRN helicase inh-2 24.1µM | TO DNA binding inactive | BLM helicase inh inactive

Bioassay records from PubChem.
